From the supplement of paper PMC10933113
Structures can show the parent of a compound that is named as a salt. ± gives the uncertainty stated by the source.

system: THP-1; test: CD54 surface expression induction over DMSO control (% over DMSO); higher = stronger dendritic cell activation; settings: exposure time: 24 h
Description: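 hCLAT-like CD54 and CD86 surface expression on THP1 cells after 24 h exposure at a single concentration (highest non-cytotoxic concentration, or 100-200 µM if not cytotoxic). Flow cytometry (iQue) was run on 5,000 live cells.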

Question: Which “CD54 surface expression induction” value does the source give for `CC1COc2ccccc2N1C(=O)C(Cl)Cl` (stereo not given) [Benoxacor] (10 µM) here?
Answer: The value was 13.4 ± 3.8.

Question: With `CC(C)(C)c1ccc(S)cc1` [4-tert-Butylbenzenethiol] (200 µM) as the compound, how does the “CD54 surface expression induction” value read?
Answer: The value was 38.6 ± 14.

Question: With `CC1=C(/C=C/C(C)=C/C=C/C(C)=C/C=O)C(C)(C)CCC1` [13-cis-Retinal (Vitamin A aldehyde)] (100 µM) as the compound, how does the “CD54 surface expression induction” value read?
Answer: The value was 188 ± 9.3.

Question: How did the “CD54 surface expression induction” value turn out when `CCCCc1ccc2[nH]c(NC(=O)OC)nc2c1` [Parbendazole*] (200 µM) was run?
Answer: Its value is 262 ± 39.

Question: Which “CD54 surface expression induction” value does the source give for `O=c1cc(-c2ccccc2)oc2cc(O)cc(O)c12` [Chrysin] (100 µM) here?
Answer: The value was 18.9 ± 1.4.

Question: With `CC(C)CCCCCCCOC(=O)c1ccc(C(=O)OCCCCCCCC(C)C)c(C(=O)OCCCCCCCC(C)C)c1` [Triisodecyl trimellitate] (163 µM) as the compound, how does the “CD54 surface expression induction” value read?
Answer: The value was 10.7 ± 46.

Question: Which “CD54 surface expression induction” value does the source give for `C=CC(C)(CCC=C(C)C)OC(=O)CC(C)C` (stereo not given) [Linalyl isovalerate] (200 µM) here?
Answer: Its value is 16.3 ± 11.

Question: For `O=C(Oc1ccccc1)c1ccccc1O` [Phenyl salicylate] (200 µM), which “CD54 surface expression induction” value is on record?
Answer: Its value is -8.79 ± 7.5.

Question: With `O=[N+]([O-])c1cc(Cl)c(Cl)c(Cl)c1Cl` [2,3,4,5-Tetrachloronitrobenzene] (10 µM) as the compound, how does the “CD54 surface expression induction” value read?
Answer: The value was -4.73 ± 2.7.

Question: For `CC(C)=CCC1C(=O)N(c2ccccc2)N(c2ccccc2)C1=O` [Feprazone] (200 µM), which “CD54 surface expression induction” value is on record?
Answer: Its value is 62.3 ± 3.

Question: Which “CD54 surface expression induction” value does the source give for `Nc1ccccc1N` [1,2-Phenylenediamine*] (200 µM) here?
Answer: The value was 161 ± 20.

Question: With `O=C(N/N=C/c1ccccc1O)c1ccncc1` [Salinazid] (10 µM) as the compound, how does the “CD54 surface expression induction” value read?
Answer: Its value is 17.1 ± 8.6.

Question: How did the “CD54 surface expression induction” value turn out when `CCC(=O)C=Cc1ccc(OC)cc1` [1-(4-Methoxyphenyl)-1-pentene-3-one] (200 µM) was run?
Answer: Its value is -15.2 ± 1.7.

Question: For `Cc1cccc(N(C)C(=S)Oc2ccc3c(c2)C2CCC3C2)c1` (stereo not given) [Tolciclate] (100 µM), which “CD54 surface expression induction” value is on record?
Answer: Its value is 1.18 ± 1.2.

Question: Which “CD54 surface expression induction” value does the source give for `CC(C)(C)c1cc(O)ccc1O` [tert-Butylhydroquinone] (100 µM) here?
Answer: The value was 48.9 ± 12.

Question: Which “CD54 surface expression induction” value does the source give for `COC(=O)Nc1nc2cc([S+]([O-])c3ccccc3)ccc2[nH]1` (stereo not given) [Oxfendazole] (100 µM) here?
Answer: Its value is 17.4 ± 3.6.

Question: How did the “CD54 surface expression induction” value turn out when `Nc1ccc2cc3ccccc3cc2c1` [2-Aminoanthracene] (200 µM) was run?
Answer: The value was -52.5 ± 1.6.

Question: Which “CD54 surface expression induction” value does the source give for `CCCCCCCCCCC=CC1CC(=O)OC1=O` (stereo not given) [3-(Dodecenyl)dihydro-2,5-furandione] (200 µM) here?
Answer: Its value is 16 ± 37.

Question: For `O=C1c2ccccc2C(=O)C1c1ccc2ccccc2n1` [D & C Yellow II] (10 µM), which “CD54 surface expression induction” value is on record?
Answer: Its value is -4.43 ± 3.6.

Question: For `CO[C@@]12[C@H](COC(N)=O)C3=C(C(=O)C(C)=C(N)C3=O)N1C[C@@H]1N[C@@H]12` [Mitomycin C] (100 µM), which “CD54 surface expression induction” value is on record?
Answer: The value was 55.6 ± 52.

Question: For `CCCCCCCCCCCCN(CCO)CCO` [Lauryldiethanolamine] (10 µM), which “CD54 surface expression induction” value is on record?
Answer: Its value is -10.1 ± 4.7.

Question: With `CC/C=C\C/C=C\C/C=C\CCCCCCCC(=O)OCC` [Ethyl linolenate] (10 µM) as the compound, how does the “CD54 surface expression induction” value read?
Answer: Its value is -3.84 ± 2.1.

Question: `CCOC(=O)CCC(=O)OCC` [Diethyl butanedioate] (200 µM) was tested. Which “CD54 surface expression induction” value did it give?
Answer: Its value is -4.24 ± 4.1.

Question: For `O=C(Nc1ncc([N+](=O)[O-])s1)c1cccs1` [Tenonitrozole] (10 µM), which “CD54 surface expression induction” value is on record?
Answer: The value was -7 ± 4.7.

Question: `CCC1OCC(COc2ccc(Oc3ccccc3)cc2)O1` (stereo not given) [Diofenolan] (10 µM) was tested. Which “CD54 surface expression induction” value did it give?
Answer: The value was -6.06 ± 5.8.

Question: With `Clc1ccccc1-c1nc(-c2ccncc2)no1` [Pifexole] (100 µM) as the compound, how does the “CD54 surface expression induction” value read?
Answer: Its value is -5.59 ± 1.4.

Question: With `COc1cc(/C=C2\CCC/C(=C\c3ccc(O)c(OC)c3)C2=O)ccc1O` [Cyclovalone] (10 µM) as the compound, how does the “CD54 surface expression induction” value read?
Answer: Its value is -1.01 ± 3.

Question: With `O=C(O)c1cc(O)c2ccccc2c1O` [1,4-dihydroxy-2-naphthoic acid*] (10 µM) as the compound, how does the “CD54 surface expression induction” value read?
Answer: Its value is 374 ± 47.

Question: With `Nc1ccc(/N=N/c2ccccc2)c(N)n1` [Phenazopyridine hydrochloride] (100 µM) as the compound, how does the “CD54 surface expression induction” value read?
Answer: Its value is -3.19 ± 0.03.

Question: `Sc1nc2ccccc2s1` [2-Mercaptobenzothiazole] (100 µM) was tested. Which “CD54 surface expression induction” value did it give?
Answer: Its value is -13.7 ± 14.

Question: With `NC(=O)N/N=C/c1ccc([N+](=O)[O-])o1` [Nitrofurazone] (200 µM) as the compound, how does the “CD54 surface expression induction” value read?
Answer: Its value is 15.9 ± 5.6.

Question: With `COc1ccc2cc(CCC(C)=O)ccc2c1` [Nabumetone] (100 µM) as the compound, how does the “CD54 surface expression induction” value read?
Answer: Its value is -12.2 ± 1.2.

Question: `c1ccc(SCCSc2ccccc2)cc1` [1,2-Bis(phenylthio)ethane] (100 µM) was tested. Which “CD54 surface expression induction” value did it give?
Answer: Its value is -6.44 ± 3.

Question: How did the “CD54 surface expression induction” value turn out when `Clc1ccc2c(c1)Nc1ccccc1S2` [2-Chlorophenothiazine] (100 µM) was run?
Answer: The value was -15.3 ± 22.

Question: How did the “CD54 surface expression induction” value turn out when `O=c1[nH]sc2cc(Cl)ccc12` [Ticlatone] (10 µM) was run?
Answer: The value was -4.79 ± 7.2.

Question: For `CCCCCOc1ccccc1/C(=C\SC)n1ccnc1` [Neticonazole] (100 µM), which “CD54 surface expression induction” value is on record?
Answer: Its value is 17.2 ± 5.

Question: How did the “CD54 surface expression induction” value turn out when `COc1cc(C(C)C)c2c(c1)S(=O)(=O)N(COc1cc(=O)n3cccc(OCCN4CCCCC4)c3n1)C2=O` (100 µM) was run?
Answer: The value was 61 ± 55.

Question: `Clc1nc(C(Cl)(Cl)Cl)c(Cl)c(Cl)c1Cl` [2,3,4,5-Tetrachloro-6-(trichloromethyl)pyridine] (10 µM) was tested. Which “CD54 surface expression induction” value did it give?
Answer: Its value is -4.98 ± 3.6.

Question: `C[n+]1cc2c3c(ccc2c2ccc4cc5c(cc4c21)OCO5)OCO3` [Sanguinarine] (10 µM) was tested. Which “CD54 surface expression induction” value did it give?
Answer: Its value is 36 ± 5.9.

Question: With `Nc1nnc(-c2ccc([N+](=O)[O-])o2)o1` [2-Amino-5-(5-nitro-2-furyl)-1,3,4-oxadiazole] (10 µM) as the compound, how does the “CD54 surface expression induction” value read?
Answer: The value was -7.68 ± 3.2.
